MARV entry inh = qHTS for inhibitors of binding or entry into cells for Marburg Virus. Marburg virus pseudotyped entry inhibition, cell reporter. Potency, µM (top dose mostly 37.8 µM), hits mostly inhibitors. hit rate 1.8% among 300,000. AID 540276, 2011; calls by dose curve; tested in HEK293 cells
FMDV inh = High Throughput Screening for Foot and Mouth Disease Virus Antivirals. FMDV antiviral cell-based qHTS. Potency, µM (series often up to 57.9 µM), most hits filed as inhibitors. hit rate 1.2% among 410,000. AID 1159524, 2015; calls by dose curve; tested in HEK293T cells; also: read-out not given here; nearly all actives have a fitted effect of over 45% in size
HCV inhibitor = qHTS Assay for Inhibitors of Hepatitis C Virus (HCV). AID 651820, 2012. Potency, µM (top dose mostly 41.8 µM), actives largely listed as inhibitors. hit rate 3.4% among 340,000. Huh7.5.1 HCVcc-Cre infection, luciferase reporter, 44 h; active = well fitted inhibition curve with a large enough effect; inconclusive = small, poorly fitted or top-dose-only effect, or another doubt; inactive = no such curve, though single readings can be large or run the other way
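Infectious HCVcc-Cre (~0.5 moi) was added to cells just after compound, with cells seeded 4 h earlier at 1,000 per well. Luciferase activity after 44 h culture reported infection; substrate was incubated 15 min at room temperature before reading.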
LASV entry inh = qHTS for Inhibitors of binding or entry into cells for Lassa Virus. Lassa virus pseudotype entry inhibition, cell reporter. Potency, µM (highest dose often 37.9 µM), actives largely listed as inhibitors. hit rate 1.2% among 300,000; calls by dose curve; tested in HEK293 cells; also: nearly all actives have a fitted effect of over 50% in size
HCMV antiviral = qHTS Assay for inhibitors of the human cytomegalovirus (HCMV); HFF cells, HCMV-luciferase reporter, 72 h; stronger effect = lower value; activity change, negative = inhibition, % at 57.5 µM; hit rate 4.5% among 410,000; in the data active = activity change below about -60%; inconclusive = no clear call, values can overlap the other calls; inactive = above about -39%
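Two compound doses tested in HFFs infected with HCMV-luciferase, MOI 1 PFU/cell, 72 h at 37C. Lysate luminescence read with OneGlo; data normalized against buffer-only and 10uM Salinomycin inhibitor controls.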
Numbers stand for hits; n = inactive; u = inconclusive; x = no result given; ! = a repeat was not active; [ ] = another dose, or the depositor's remark. Only some compounds are listed: those with a hit (about 7.9% of all), similar ones and a draw of the others.

SMILES | MARV entry inh | FMDV inh | HCV inhibitor | LASV entry inh | HCMV antiviral
C/C(=N\N1C(=O)c2ccccc2NC1c1ccco1)c1ccccc1O (stereo unspecified) | 8.2µM | n | 3.55µM | u | -77.8
COc1ccc(NS(=O)(=O)c2ccc(C(=O)N3CCC(C)CC3)cc2)cc1 | u | n | u | u | -66.2
COc1ccc(CN(C)Cc2cc(=O)oc3cc(C)c(C(C)C)cc23)cc1OC | u | u | u | u | n
COc1cccc(NC(=O)c2ccc(CNS(=O)(=O)c3ccc4c(c3)C(C)(C)C(=O)N4C)cc2)c1 | x | u | x | u | n
C(=N\Nc1ncnc2sc3c(c12)CCC3)/c1cccs1 | n | x | x | x | -102.5
CCOc1ccc(C(=O)Nc2cccc(C)n2)cc1 | 8.9µM | n | n | u | n
Cc1ccnc(NC(c2ccccc2F)c2ccc3cccnc3c2O)c1 (stereo unspecified) | u | n | x | u | -77
NC(=S)Nc1cc2ccccc2c2ccccc12 | n | u | u | n | -72
Cc1ccc(S(=O)(=O)Nc2cc(C(=O)N3CCC4(CC3)OCCO4)ccc2N2CCCCC2)cc1 | u | n | n | u | u
O=C(Nc1nc2c(s1)CCCC2)c1ccc(S(=O)(=O)N2CCCc3ccccc32)cc1 | 23.1µM | u | u | u | -85.3
COc1ccc(CCNC(=O)CCc2cn(Cc3ccc(C)cc3)c3ccccc23)cc1OC | x | n | x | n | n
Clc1ccc2nc(-c3ccncc3)cc(-c3ccccc3)c2c1 | n | u | n | n | n
COc1ccc(-c2ccc(C#N)c(OC(=O)c3c(Cl)cccc3Cl)n2)cc1 | n | n | 5.01µM | u | n
CC(C)[C@H](N)c1cn([C@@H](CO)C(=O)N2CCNCC2)nn1 | x | n | n | x | n
COc1ccc2nc(NC(=O)Nc3cccc4ccccc34)sc2c1 | n | n | n | n | -76.2
CCCC(=O)NC(c1ccco1)c1cc([N+](=O)[O-])c2cccnc2c1O (stereo unspecified) | u | n | n | u | -63.8
CC1=CC(C)(C)Nc2ccc(OC(=O)C(C)N3C(=O)c4ccccc4C3=O)cc21 (stereo unspecified) | u | 28.2µM | u | u | -73.7
COc1ccc(Nc2cc(C)nc3ncnn23)c(OC)c1 | n | n | n | x | n
CN(Cc1ccccc1)Cc1cc(=O)oc2ccccc12 | x | n | x | u | n
N#C/C(=C\c1cccs1)C(=O)Nc1ccccn1 | u | n | n | u | n
CCc1nnc(NC(=O)CSc2nccn2Cc2ccc(Cl)cc2)s1 | x | n | x | n | n
COC(C(=O)N1CCC(n2nccc2NC(=O)C2CC2)CC1)c1ccccc1 (stereo unspecified) | n | n | n | n | n
CCOC(=O)C1=C(COC(=O)COc2ccccc2C(C)C)NC(=O)NC1C (stereo unspecified) | n | n | n | n | n
CN(C)c1ccc(C(=O)N[C@H]2CC[C@@]34CCCN3C(=O)CCC[C@H]4[C@H]2Cc2ccccc2)cc1 | x | x | x | x | n
CCN(CC)S(=O)(=O)c1ccc(N2CCOCC2)c(NS(=O)(=O)c2ccc(C(C)C)cc2)c1 | n | n | n | n | n
SMILES | MARV entry inh | FMDV inh | HCV inhibitor | LASV entry inh | HCMV antiviral
O=C(NCc1cccs1)c1nn(-c2ccccc2)nc1CO | n | n | x | u | n
Cc1ccc(C(=O)Nc2cccc(C(=O)O)c2)cc1 | u | 2µM | n | 5.8µM | n
O=C(c1cccnc1)N1CCCC(Nc2ccc(F)cc2)C1 (stereo unspecified) | n | n | n | n | u
COc1ccc(Cn2nnnc2C(c2ccccc2)N2CCN(C3CCCC3)CC2)cc1 (stereo unspecified) | 7.1µM! | n | u | n | n
COc1ccc(C(CNC(=O)C(=O)NC2CCCCC2)N2CCN(C)CC2)cc1 (stereo unspecified) | n | n | n | n | n
CC(C)n1cc(/C=N/Nc2ccc(C(=O)O)cc2)c2ccccc21 | n | 3.55µM | n | n | n
COc1cc(OC)c(NC(=O)NCc2ccc3c(c2)CCN3C(=O)c2ccccc2)cc1Cl | x | u | x | n | n
O=C(Nc1ccc(Cl)c(Cl)c1)N1N=CCC1c1ccccc1 (stereo unspecified) | u | n | 10µM | u | -66
CCCC(=O)NC(c1ccco1)c1c(O)ccc2ccccc12 (stereo unspecified) | u | n | n | n | -83.6
O=C(Nc1nc2cc3c(cc2s1)OCCO3)c1cccs1 | x | u | 11.2µM | x | n
Cc1ccc(-c2nnc(SCC(N)=O)nc2-c2ccc(C)cc2)cc1 | u | n | n | x | u
CCCn1nc(C(=O)Nc2ccc3nc(N4CCOCC4)sc3c2)ccc1=O | u | 13µM | u | u | -76
CC1CCN(CCC(=O)Nc2ccc3c(c2)CCC3)CC1 | n | x | u | n | -80
CN(Cc1ccccc1)C(=O)c1cccc(NC(=O)Cc2cccc([N+](=O)[O-])c2)c1 | x | u | 2.82µM | x | u
CC1CCN(S(=O)(=O)c2cc(C(=O)NCc3ccc(N(C)C)cc3)n(C)c2)CC1 | x | n | x | n | n
COc1ccccc1N(C(=O)c1snc(C(N)=O)c1N)C(C(=O)NC1CCCC1)c1ccco1 (stereo unspecified) | u | n | n | u | u
COc1ccc(Oc2nc3c(c(=O)n(Cc4ccccc4Cl)c(=O)n3C)n2C)cc1 | n | n | x | u | n
CC1(C)CC(NC(=O)N2c3ccccc3Sc3ccccc32)CC(C)(C)N1 | 3.16µM | n | n | n | n
CCC(=O)NC(=S)Nc1ccc(S(=O)(=O)NC(C)C)cc1 | n | n | n | n | -110
COc1ccc(N2CCN(C(=O)NCc3ccc(OC)c(OC)c3)CC2)cc1 | n | n | n | x | -67.7
COCCN1Cc2cccc(C(=O)Nc3cccc(-c4nc5ccccc5[nH]4)c3)c2C1=O | u | n | u | u | -69.1
Cc1cc(C)c(S(=O)(=O)Nc2ccccc2C(=O)OCC(=O)NCc2ccccc2)c(C)c1 | u | n | n | 10µM | u
COc1ccc(NC(=O)CCN2CCN(c3cccc(Cl)c3)CC2)cc1 | u | n | x | u | n
NC(=S)Nc1cccc2cc3ccccc3cc12 | n | n | u | n | -105
CN1CCN(CC(=O)Nc2cc(N(C)C)nc3ccccc23)CC1 | u | n | u | n | n
SMILES | MARV entry inh | FMDV inh | HCV inhibitor | LASV entry inh | HCMV antiviral
COc1ccc(N[C@H]2CC(=O)N(C)C2=O)cc1 | n | x | x | x | x
CCC(=O)Oc1c(Sc2ccc(Cl)cc2)c(C)nn1-c1ccccc1 | n | n | x | n | -93.5
CCN1CCN(Cc2ccc(OCc3ccccc3)cc2)CC1 | u | n | u | u | n
CCCCCCCCCCCCCCCC[n+]1cccc(C(=O)N(CC)CC)c1 | 7.08µM | n | n | 11.2µM | n
CCCCN1C(=O)C(CC(=O)NCc2cccs2)CC(C(=O)N(CC)CC)=C1C (stereo unspecified) | x | n | x | x | n
Cc1nn2cc(-c3ccc(-c4ccccc4)cc3)nc2s1 | u | n | n | 11µM | n

Source: PubChem (National Center for Advancing Translational Sciences (NCATS))
